According to ChEMBL document CHEMBL3433997, “St. Jude Leishmania screening dataset” (2016):

What was measured:
Assay type in all cases: functional
[1] = target: Solute carrier family 2, facilitated glucose transporter member 1 (Homo sapiens) (UniProt P11166); assay: ST_JUDE_LEISH: Cytotoxicity at 2uM final concentration against transgenic Leishmania Mexicana promastigotes LmGLUT1 that are glucose transport deficient and complemented with the human glucose transporter GLUT1. Activity is measured by DNA content using SYBR green in vitro
Solute carrier family 2, facilitated glucose transporter member 1 (Homo sapiens), sequence (P11166 whole entry): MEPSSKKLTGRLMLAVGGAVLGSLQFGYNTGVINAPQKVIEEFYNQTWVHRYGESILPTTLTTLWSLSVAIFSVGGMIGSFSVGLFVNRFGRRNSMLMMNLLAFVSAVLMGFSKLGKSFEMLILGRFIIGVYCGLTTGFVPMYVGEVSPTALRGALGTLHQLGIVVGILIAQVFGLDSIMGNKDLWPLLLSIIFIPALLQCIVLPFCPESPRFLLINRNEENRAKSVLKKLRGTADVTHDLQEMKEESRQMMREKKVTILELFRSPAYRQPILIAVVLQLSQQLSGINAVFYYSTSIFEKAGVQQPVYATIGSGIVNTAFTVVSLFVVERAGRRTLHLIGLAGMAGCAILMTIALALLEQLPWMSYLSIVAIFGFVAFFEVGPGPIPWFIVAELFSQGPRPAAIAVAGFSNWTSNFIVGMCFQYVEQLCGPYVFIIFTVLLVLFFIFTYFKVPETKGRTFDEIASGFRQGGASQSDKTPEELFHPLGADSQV

[2] = target: Hexose transporter 1 (Plasmodium falciparum) (UniProt O97467); assay: ST_JUDE_LEISH: Cytotoxicity at 2uM final concentration against transgenic Leishmania Mexicana promastigotes LmPfHT that are glucose transport deficient and complemented with the Plasmodium falciparum hexose transporter. Activity is measured by DNA content using SYBR green in vitro
[3] = target: Glucose transporter (Leishmania mexicana) (UniProt O61059); assay: ST_JUDE_LEISH: Cytotoxicity at 2uM final concentration against transgenic Leishmania Mexicana promastigotes LmGT2 that are glucose transport deficient and complemented with the L. Mexicana glucose transporter 2. Activity is measured by DNA content using SYBR green in vitro

## CC(C)(CNCc1ccccc1)c1nc(-c2ccc(Cl)c(O)c2)c(-c2ccncc2)[nH]1
[1]
  inhibition: 4.28%
[2]
  inhibition: 4.73%
[3]
  inhibition: 3.53%

## CCc1cn2c3c(cc(C(=O)N[C@@H](Cc4cccc(F)c4)[C@H](O)CNC4CC4)cc13)N(C)S(=O)(=O)CC2
[1]
  inhibition: 2.18%
[2]
  inhibition: 3.5%
[3]
  inhibition: 4.48%

## N=C(N)c1cc(Cl)cc(NC(=O)Nc2cc(Cl)cc(C(=N)N)c2)c1
[1]
  inhibition: 2.37%
[2]
  inhibition: 1.25%
[3]
  inhibition: 1.53%

## c1cc(CNC2CCN(CC3CCCCC3)CC2)cc(-n2ccnc2)c1
[1]
  inhibition: -0.57%
[2]
  inhibition: -0.48%
[3]
  inhibition: 1.45%

## Cc1cc(OCCCN2CCCCC2)ccc1NC(=O)COc1ccc(Cl)cc1C(=O)c1cc(C#N)cc(C(F)(F)F)c1
[1]
  inhibition: 4.63%
[2]
  inhibition: 3.53%
[3]
  inhibition: 0.43%

## CCNc1cc(C(=O)N[C@@H](Cc2ccccc2)[C@H](O)CNC(C)CCCC(C)C)cc(N2CCCS2(=O)=O)c1 (some centres undefined)
[1]
  inhibition: 2.83%
[2]
  inhibition: 1.89%
[3]
  inhibition: 2.08%

## COc1c(C2CCN(CCCCNC(=O)c3ccc(-c4ccc(NC(=O)C(F)(F)F)cc4)cc3)CC2)ccc2c1CCCC2
[1]
  inhibition: 1.22%
[2]
  inhibition: 4.26%
[3]
  inhibition: 0.3%

## CC(C)CN(C)Cc1ccc(-c2ccc(-c3nc4ccccc4[nH]3)s2)cc1
[1]
  inhibition: -1.24%
[2]
  inhibition: -0.64%
[3]
  inhibition: -1.65%

## Cc1c(-c2ccc(C(=O)NC3CC(C)(C)NC(C)(C)C3)cc2)[nH]c2cc(Cl)c(Cl)cc12
[1]
  inhibition: 10.9%
[2]
  inhibition: 8.08%
[3]
  inhibition: 13.8%

## COc1ccc2c(N/N=C/c3ccccc3[N+](=O)[O-])ccnc2c1
[1]
  inhibition: 4.94%
[2]
  inhibition: -0.53%
[3]
  inhibition: 3.75%

## CCCCCNC(=N)N/N=C/c1c[nH]c2ccc(OC)cc12
[1]
  inhibition: 1.71%
[2]
  inhibition: 3.63%
[3]
  inhibition: -0.13%

## Cc1cc(C)c(-c2n[nH]c3c2C(c2cccc(Cl)c2)N(Cc2ccco2)C3=O)c(O)c1 (centres undefined)
[1]
  inhibition: 1.7%
[2]
  inhibition: 5.35%
[3]
  inhibition: 1.37%

## CCCCOC(=O)c1ccc(Nc2cc(C)nc3ccc(OC)cc23)cc1
[1]
  inhibition: 14.7%
[2]
  inhibition: 12.5%
[3]
  inhibition: 6.35%

## COc1ccc(CN2CCC(CNCCc3c(Cl)cccc3Cl)CC2)cc1
[1]
  inhibition: 7.06%
[2]
  inhibition: 8.38%
[3]
  inhibition: 9.64%

## OC(c1cccc2ccccc12)C1CN(CCc2ccccc2)CCC1(O)c1ccccc1 (centres undefined)
[1]
  inhibition: 9.92%
[2]
  inhibition: 11.8%
[3]
  inhibition: 3.51%

## CCN(CC)c1nc(N)c2c(N)nc3c(c2c1C#N)C(=O)CN3Cc1ccccc1
[1]
  inhibition: 7.21%
[2]
  inhibition: 6.8%
[3]
  inhibition: 6.97%

## O=c1cc(NCCC(CNCc2ccoc2)NCc2cc(Br)cc(Br)c2)[nH]c2ccccc12 (centres undefined)
[1]
  inhibition: 6.77%
[2]
  inhibition: 6.66%
[3]
  inhibition: 9.4%

## CCCCCOc1ccc(N2C(N)=NC(N)=NC2(C)C)cc1
[1]
  inhibition: 2.39%
[2]
  inhibition: 2.59%
[3]
  inhibition: 2.5%

## CN1CCC(N(C)C(=O)C=Cc2cn(-c3ccccc3)nc2-c2cc3ccccc3o2)CC1
[1]
  inhibition: 3%
[2]
  inhibition: 1.17%
[3]
  inhibition: -0.25%

## CCCNC(=O)C1Cc2c([nH]c3ccc(Br)cc23)C2(CCN(CCc3ccccc3)CC2)N1 (centres undefined)
[1]
  inhibition: -1.4%
[2]
  inhibition: 0.12%
[3]
  inhibition: 1.33%

## Cc1cc(N)c2cc(NC(=O)/C=C/c3ccc([N+](=O)[O-])cc3)ccc2n1
[1]
  inhibition: 3.11%
[2]
  inhibition: 1.19%
[3]
  inhibition: 0.94%

## COc1ccc(Nc2nccc(NCCNC(=O)Nc3ccccc3F)n2)cc1
[1]
  inhibition: 2.23%
[2]
  inhibition: 3.75%
[3]
  inhibition: -0.4%

## COc1ccc(-c2c(-c3ccc(OCc4ccccc4)cc3O)n[nH]c2C(F)(F)F)cc1
[1]
  inhibition: 3.36%
[2]
  inhibition: 1.26%
[3]
  inhibition: 1.92%

## Cc1cccc2nc(-c3cccc(-c4ccc(CN5CCC(C(N)=O)CC5)cc4)c3)[nH]c12
[1]
  inhibition: 9.22%
[2]
  inhibition: 9.68%
[3]
  inhibition: 9.06%

## CCC(CC)(Cc1ccccc1)NC(=O)[C@H](Cc1ccc(OC)c(OC)c1)Nc1ccc(C#N)c2ccccc12
[1]
  inhibition: 2.88%
[2]
  inhibition: 2.31%
[3]
  inhibition: 3.47%

## Cc1ccc(-c2nc(N3CCN(C(=O)c4ccco4)CC3)c3ccccc3n2)cc1
[1]
  inhibition: 2.55%
[2]
  inhibition: 0.57%
[3]
  inhibition: 0.1%

## CCCc1cc(=O)oc2cc(OC)c(C(=O)CC(C)C)c(OC)c12
[1]
  inhibition: 0.58%
[2]
  inhibition: 3.76%
[3]
  inhibition: 6.92%

## CC(=O)Nc1ccc(CN2CCC(NC(=O)c3cc(-c4ccc(N(C)C)cc4)cs3)C2)cc1 (centres undefined)
[1]
  inhibition: 1.62%
[2]
  inhibition: 3.72%
[3]
  inhibition: 4.39%

## CCOC(=O)c1cccc(NC(=O)Nc2cccc(-c3ncc(OCCCN)c4c3nc(-c3nonc3N)n4CC)c2)c1
[1]
  inhibition: 2.41%
[2]
  inhibition: 3.25%
[3]
  inhibition: 3.37%

## COc1ccc(Cl)cc1N1CCN(CCCNC(=O)c2ccc(-c3nc4cnccc4[nH]3)c(Br)c2)CC1
[1]
  inhibition: 0.19%
[2]
  inhibition: -0.19%
[3]
  inhibition: -0.85%

## CCN1CCN(c2ccc(Nc3c4ccccc4nc4ccccc34)cc2)CC1
[1]
  inhibition: 7.35%
[2]
  inhibition: 10.6%
[3]
  inhibition: 2.24%

## Cc1ccccc1OCC(O)CN1CCC(C2CCN(CC(O)COc3ccccc3C)CC2)CC1 (centres undefined)
[1]
  inhibition: 2.25%
[2]
  inhibition: 2%
[3]
  inhibition: 2.28%

## CC(Oc1ccc(Cl)cc1)C(=O)N(C)C1CCN(CCCCCNC(=O)/C=C/c2ccc(Cl)c(Cl)c2)CC1 (centres undefined)
[1]
  inhibition: 1.06%
[2]
  inhibition: 3.1%
[3]
  inhibition: 1.95%
